Data published in PubChem BioAssay (NCI).
Compounds without any hit were thinned out: in the full panel of roughly 79,000, 15% have a hit. Unmarked numbers belong to inactive results. Calls of active or inactive are those of the source. Rule as the data show it: active = growth inhibition above about 70%; inactive = the rest.

Experiments:
[1] = NCI Yeast Anticancer Drug Screen. Data for the rad50 strain (AID 155);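 also: 0% = growth of vehicle-only cultures of the same strain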; settings: S. cerevisiae rad50 strain growth inhibition, hits give high values
Method in brief: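 Compounds were tested on a yeast strain with an engineered DNA damage repair alteration; the reported value is growth inhibition normalised to vehicle treatment.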

[2] = NCI Yeast Anticancer Drug Screen. Data for the mec2-1 strain (AID 157); settings: S. cerevisiae mec2-1 strain, hits give high values
Method in brief: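 Using mec2-1 yeast: add compound, measure growth, express inhibition versus vehicle-treated cultures.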

[3] = NCI Yeast Anticancer Drug Screen. Data for the sgs1 mgt1 strain (AID 161);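 also: 0% = growth of cultures given vehicle only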; settings: S. cerevisiae sgs1 mgt1 strain, hits give high values
Method in brief: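 Compounds are added to genetically altered yeast, and growth is compared with cultures given vehicle alone to give percent inhibition.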

[4] = NCI Yeast Anticancer Drug Screen. Data for the cln2 rad14 strain (AID 165);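 also: 0% = growth equal to vehicle treated cultures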; settings: S. cerevisiae cln2 rad14 strain, hits give high values
Method in brief: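 Yeast strain cln2 rad14, bearing defects in cell cycle control and DNA repair, serves as the test system; values reflect growth inhibition compared with vehicle.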

[5] = NCI Yeast Anticancer Drug Screen. Data for the bub3 strain (AID 167); settings: S. cerevisiae bub3 mutant strain, hits give high values
Method in brief: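 Growth of a checkpoint-deficient yeast mutant is measured after compound exposure. Values represent inhibition relative to vehicle.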

[6] = NCI Yeast Anticancer Drug Screen. Data for the mlh1 rad18 strain (AID 175); settings: S. cerevisiae mlh1 rad18 strain growth inhibition, hits give high values
Method in brief: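 Steps: expose repair-defective yeast to compound; measure growth; express inhibition against vehicle-treated controls.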

[7] = at 5.0 µM (retest, dose inferred, filed as 0.5)
[8] = at 50.0 µM (retest, dose inferred, filed as 5.0)

SMILES	growth inhibition [1, 7]	growth inhibition [1, 8]	growth inhibition ([1]; at 50.0 µM)	growth inhibition [2, 7]	growth inhibition [2, 8]	growth inhibition ([2]; at 50.0 µM)	growth inhibition [3, 7]	growth inhibition [3, 8]	growth inhibition ([3]; at 50.0 µM)	growth inhibition [4, 7]	growth inhibition [4, 8]	growth inhibition ([4]; at 50.0 µM)	growth inhibition [5, 7]	growth inhibition [5, 8]	growth inhibition ([5]; at 50.0 µM)	growth inhibition [6, 7]	growth inhibition [6, 8]	growth inhibition ([6]; at 50.0 µM)
Cc1cccc(/C=N/NC(=S)Nc2ccccc2)n1	-19%	99% (active)	89.2% (active)	-49%	99% (active)	92.8% (active)	-42%	99% (active)	91.2% (active)	-37%	99% (active)	91.8% (active)	-42%	100% (active)	92% (active)	-30%	100% (active)	89.3% (active)
CCCCc1c(O)c(N=NC(=O)C[n+]2ccccc2)c2ccccc2c1O	-2%	10%	8.55%	-3%	32%	11.6%	2%	27%	17.8%	2%	-3%	40.1%	-3%	-1%	13.5%	-2%	21%	4.75%
CC1/C=C/C=C/CC/C=C/C=C/C=C/C=C/C(OC2OC(C)C(O)C(N)C2O)CC2OC(CC(O)C(O)CCC(O)CC(O)CC(O)CC(=O)OC(C)C(C)C1O)CC(O)C2C(=O)O (centres undefined)	98% (active)	100% (active)	99.3% (active)	96% (active)	100% (active)	99.3% (active)	56%	100% (active)	99.2% (active)	93% (active)	100% (active)	99.1% (active)	99% (active)	100% (active)	99.2% (active)	97% (active)	99% (active)	98.5% (active)
CC(C)/C(Cl)=N\OC(=O)Nc1cccc(F)c1	14%	65%	-5.85%	-7%	45%	63%	-6%	96% (active)	82.9% (active)	41%	28%	25.9%	-13%	82% (active)	69.7%	-3%	28%	50.8%
CCC[CH2][Sn]([CH2]CCC)([O]C(=O)c1cc(OC)c(OC)cc1OC)[O]C(=O)c1cc(OC)c(OC)cc1OC	88% (active)	88% (active)	89.8% (active)	90% (active)	90% (active)	91.5% (active)	87% (active)	87% (active)	90.1% (active)	79% (active)	79% (active)	91.2% (active)	85% (active)	85% (active)	87.2% (active)	84% (active)	84% (active)	89.5% (active)
C[Si](C)c1cccc(Cl)c1	2%	5%	0.25%	0%	4%	0.45%	-1%	-3%	6.9%	8%	6%	13.8%	1%	0%	7.55%	-29%	1%	-0.75%
COc1ccc(C2SC(C)C(=O)N2c2nc(-c3nc(-c4ccc(Cl)cc4)cs3)cs2)cc1 (centres undefined)	42%	86% (active)	45%	17%	99% (active)	39.9%	5%	92% (active)	69.3%	4%	99% (active)	83.5% (active)	-17%	99% (active)	27.3%	23%	99% (active)	77% (active)
O=C1C=CC(=O)N1c1ccccc1 (tested in a mixture with another compound)	0%	20%	91% (active)	-1%	32%	92.8% (active)	0%	39%	94.4% (active)	-3%	34%	93.8% (active)	-15%	77% (active)	95.2% (active)	-1%	22%	77.2% (active)
